Sampled rows, rich in hits. Any-hit rate of the full collection: about 5.8%.
uPA generation: qHTS for Inhibitors of Cell Surface uPA Generation | cell surface uPA generation assay, qHTS | Potency, µM (highest dose often 38.3 µM), without a hit: top-dose activity change, negative = inhibition, most hits filed as inhibitors | 0.31% of 330,000 active | AID 540303, 2011; active = well fitted inhibition curve with a large enough effect; inconclusive = small, poorly fitted or top-dose-only effect; inactive = no such curve, though single readings can be large or run the other way; tested in mouse RAW 264.7 cells; also: potency is read from the fitted curve at half-maximal effect; % is scaled to controls: 0 for no effect and ±100 for the full control effect; nearly all actives have a fitted effect of over 55% in size
TRPV1 PAM: HTS Assay for Compounds that Act as Potentiators of the Vanilloid Receptor 1. Transient receptor potential cation channel subfamily V member 1 (Homo sapiens), Q8NER1. TRPV1-expressing cells, Fluo-8 calcium influx, capsaicin EC20 potentiation. potentiation, % at 8.33 µM. 0.02% of 320,000 active; in the data active = potentiation above about 80%; inconclusive = between about 30% and that limit; also: 0% is about no effect
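TRPV1-expressing cells were cultured overnight at 35.5C and loaded with Fluo-8 calcium dye for 40 to 90 min at room temperature. After a 10 s baseline, compound was added and calcium influx was read kinetically for 3 min (ex 480/em 520 nm).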
RORgamma inh: qHTS for inhibitors of ROR gamma transcriptional activity. Nuclear receptor ROR-gamma (Mus musculus), P51450. Drosophila S2 Gal4-RORgamma UAS-luciferase reporter, 20 h. Potency, µM (top dose mostly 53.6 µM), for the others: at the highest dose activity change, negative = inhibition, usual class: inhibitors. 5.4% of 310,000 active; also: potency is read from the fitted curve at half-maximal effect; % is scaled to controls: 0 for no effect and ±100 for the full control effect; nearly all actives have a fitted effect of over 60% in size
Target sequence (P51450 whole entry, looked up, the tested form may be a part): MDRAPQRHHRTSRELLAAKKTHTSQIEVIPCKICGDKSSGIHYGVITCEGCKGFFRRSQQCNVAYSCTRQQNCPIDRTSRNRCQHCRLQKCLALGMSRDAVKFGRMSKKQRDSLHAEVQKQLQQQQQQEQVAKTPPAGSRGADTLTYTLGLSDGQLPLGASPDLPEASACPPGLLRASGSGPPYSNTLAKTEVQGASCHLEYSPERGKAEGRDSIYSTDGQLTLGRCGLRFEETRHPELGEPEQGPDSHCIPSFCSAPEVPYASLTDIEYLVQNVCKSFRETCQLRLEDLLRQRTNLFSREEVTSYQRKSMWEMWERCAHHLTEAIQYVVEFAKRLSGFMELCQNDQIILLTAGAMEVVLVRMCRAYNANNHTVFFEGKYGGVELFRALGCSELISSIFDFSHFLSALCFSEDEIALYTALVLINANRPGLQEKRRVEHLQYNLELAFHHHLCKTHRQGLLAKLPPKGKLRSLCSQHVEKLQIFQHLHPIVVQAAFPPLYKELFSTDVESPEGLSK
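ROR gamma transcriptional activity was tracked as Gal4-UAS luciferase output in stably transfected Drosophila Schneider cells, with compound added 1 hr before 700 uM copper sulfate induction and a 20 hr ambient-temperature incubation.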
TRPV1 agonist: HTS Assay for Compounds that Act as Agonists of the Vanilloid Receptor 1; Transient receptor potential cation channel subfamily V member 1 (Homo sapiens), Q8NER1; TRPV1-expressing cells, Fluo-8 calcium influx, agonist mode; activation, % at 8.33 µM; 0.19% of 320,000 active; AID 540275, 2011; in the data active = activation above about 80%; inconclusive = between about 30% and that limit; also: 0% is about no effect
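TRPV1-expressing cells were cultured overnight at 35.5C and loaded with Fluo-8 calcium dye for 40 to 90 min at room temperature. After a 10 s baseline, compound was added and calcium influx was read kinetically for 3 min (ex 480/em 520 nm).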
Gal4-VP16 FLuc: VP16 counterscreen qHTS for inhibitors of ROR gamma transcriptional activity. Drosophila S2 Gal4-VP16 UAS-luciferase, luminescence, 20 h. Potency, µM (highest dose often 53.6 µM), for the others: top-dose activity, negative = inhibition, hits mostly inhibitors. 3.5% of 310,000 active;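 also: Gal4-VP16 expression switched on by copper sulfate through the metallothionein promoter; potency is read from the fitted curve at half-maximal effect; % is scaled to controls: 0 for no effect and ±100 for the full control effect; nearly all actives have a fitted effect of over 50% in size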
Starred values were filed as active, the others as inactive; ? = inconclusive; . = no result given; [ ] = another dose, or the depositor's remark. Unless noted, calls follow the shape of the dose curve; as a rule, active = well fitted curve in the direction sought with a large enough effect; inconclusive = small, poorly fitted or top-dose-only effect, or another doubt; inactive = no such curve, though single readings can be large; an effect the other way counts as inactive or inconclusive.

SMILES	uPA generation	TRPV1 PAM	RORgamma inh	TRPV1 agonist	Gal4-VP16 FLuc
COC(=O)c1ccccc1NC1=C/C(=N\S(=O)(=O)c2cccs2)c2ccccc2C1=O	-11%	18	27%	1	?
CCN(CC)CC(=O)Nc1sc(C)cc1C(=O)c1ccc(C)cc1	0%	-16	3.2µM*	28	6.3µM*
COc1ccc(C(=O)/C=C/C(=O)N(CC(=O)NC2CCCCC2)CC2CCCO2)c(O)c1 (stereo not drawn)	2%	0	6.3µM*	12	3.2µM*
CC(C)(S)[C@H](N)C(=O)O	.	.	24%	.	-7%
CN1CCN(C(=S)NC(=O)/C=C/c2cccs2)CC1	3%	-12	10µM*	-2	?
C[C@H](N)C(=O)N[C@@H](CO)C(=O)N[C@H](C(=O)N[C@H](C(=O)N[C@H](C(=O)N[C@@H](CC(N)=O)C(=O)N[C@@H](Cc1ccc(O)cc1)C(=O)N[C@H](C(=O)O)[C@@H](C)O)[C@@H](C)O)[C@@H](C)O)[C@@H](C)O	.	.	2%	.	3%
Cc1cccc(-n2c(=O)c3c4c(sc3n3c(=S)[nH]nc23)CCC4)c1	-1%	-5	?	0	?
O=C(N/N=C/c1cccnc1)c1ccc(Cn2cc([N+](=O)[O-])cn2)o1	1%	-2	-2%	2	14%
O=C(NCc1cccnc1)c1ccc(COc2ccc3c(c2)CCC3)o1	-16%	17	-110%	-3	20µM*
O=[N+]([O-])c1ccc2c(c1Nc1ccccc1Cl)=NC1(CCCCC1)N=2	-2%	-14	-11%	14	3%
O=C(Nc1nc2n(n1)C(c1ccccc1)CC(c1ccc(Cl)cc1)N2)c1ccco1 (stereo not drawn)	-3%	-2	2.5µM*	0	5µM*
COc1ccc(NC(=S)NCc2ccco2)cc1	3%	4	11µM*	-1	?
N#Cc1nc(NCCCO)nc(Nc2ccccc2)n1	.	.	.	.	-1%
NC(=O)N/N=C/c1ccc([N+](=O)[O-])o1	?	6	-22%[10 µM]	-2	?
CCS(=O)(=O)c1c([N+](=O)[O-])ncn1C	?	7	?	-7	10µM*
Fc1ccc(NC(=S)N2N=CCC2c2ccccc2)cc1 (stereo not drawn)	0%	17	3.5µM*	-5	7.9µM*
Cc1cccc(NC(=S)NNC(=O)c2ccccc2Br)c1	1%	19	0.89µM*	8	?
Cc1ccc2c(c1)Oc1ccc(NC(=O)CCl)cc1C(=O)N2	-15%	3	10µM*	1	18µM*
O=C(N/N=C/C=C/c1ccccc1)c1cccnc1	-1%	-26	5.6µM*	29	?
Cc1ccccc1Cn1c(C)nc2ccccc21	-10%	14	?	2	3.5µM*
COc1ccc(OC)c(Nc2nc(-c3sc(NC(=O)CC(C)C)nc3C)cs2)c1	-4%	-19	31%	-1	-24%
CN1CCN(C(=S)c2cn(Cc3cccc(F)c3)c3ccccc23)CC1	?	-12	13µM*	15	-8%
O=C(NCCCN1CCOCC1)c1ccc(Sc2cccc(Cl)c2)c([N+](=O)[O-])c1	1%	-7	-7%	20	-8%
COc1cc(OC)cc(C(=O)N2CCN(C(=O)c3ccc(OC)c(OC)c3)CC2)c1	-2%	0	-27%	-3	-12%
CCOC(=O)C1=C(C)Nc2nnnn2C1c1c[nH]c2ccccc12 (stereo not drawn)	.	.	49%	.	22µM*
C=CCn1c(-c2ccco2)n[nH]c1=S	2%	2	10µM*	0	?
Cc1cc(CN2CCCC(N3CCc4ccccc4C3)C2)cc(C)c1O (stereo not drawn)	-8%	3	-16%	-3	-15%
CCCn1c(NC(=O)c2ccccc2Br)nc2ccccc21	-3%	-6	0.35µM*	16	2.8µM*
CCC(NC(=O)c1ccc(C#CC2(O)CCCCC2)cc1)C(=O)O (stereo not drawn)	-1%	9	-30%	1	-18%
CCOc1ccc(C(=O)c2ccc(OC)c(O)c2O)cc1	.	.	-2%	.	-1%

Screening data as filed in PubChem.
